This is part of a sample that, as a whole, favours compounds with a hit. Of some 79,000 tested, about 15% had one in any assay. A number with no mark means an inactive call. Calls of active or inactive are those of the source. Rule as the data show it: active = growth inhibition above about 70%; inactive = the rest.
Legend:
[1] = NCI Yeast Anticancer Drug Screen. Data for the rad50 strain (AID 155);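 also: 0% = growth of vehicle-only cultures of the same strain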; conditions: S. cerevisiae rad50 strain growth inhibition; at 50.0 µM; active compounds read high
In short: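 Cells are treated with compound, grown, and their growth is then scored against vehicle-only cultures of the same repair-deficient yeast strain.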

[2] = NCI Yeast Anticancer Drug Screen. Data for the mec2-1 strain (AID 157); conditions: S. cerevisiae mec2-1 strain, at 50.0 µM, active compounds read high
In short: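 Yeast mec2-1 mutant treated with compound. Readout: growth inhibition vs vehicle controls.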

[3] = NCI Yeast Anticancer Drug Screen. Data for the sgs1 mgt1 strain (AID 161);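 also: 0% = growth of cultures given vehicle only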; conditions: S. cerevisiae sgs1 mgt1 strain, at 50.0 µM, active compounds read high
In short: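 Read-out: growth inhibition vs vehicle controls. Cells: mutant yeast strain deficient in DNA damage repair.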

[4] = NCI Yeast Anticancer Drug Screen. Data for the cln2 rad14 strain (AID 165);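 also: 0% = growth equal to vehicle treated cultures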; conditions: S. cerevisiae cln2 rad14 strain, at 50.0 µM, active compounds read high
In short: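 cln2 rad14 yeast strain; compound exposure; growth inhibition read vs vehicle controls.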

[5] = NCI Yeast Anticancer Drug Screen. Data for the bub3 strain (AID 167); conditions: S. cerevisiae bub3 mutant strain, at 50.0 µM, active compounds read high
In short: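 Part of a panel of yeast mutants defective in DNA damage repair or cell cycle regulation. Each strain is grown with compound, and inhibition is calculated relative to solvent-treated cultures.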

[6] = NCI Yeast Anticancer Drug Screen. Data for the mlh1 rad18 strain (AID 175); conditions: S. cerevisiae mlh1 rad18 strain growth inhibition; at 50.0 µM; active compounds read high
In short: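 Yeast w/ defined DNA-repair lesions; compound exposure; growth vs vehicle controls → % inhibition.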

SMILES	growth inhibition [1]	growth inhibition [2] [%]	growth inhibition [3]	growth inhibition [4] [%]	growth inhibition [5] [%]	growth inhibition [6]
COc1cc2c(cc1OC)C(c1cc(OC)c(OC)c(OC)c1)C1(O)C(=O)OCC1(O)C2 (stereo not given)	20.1%	-8.25	13.1%	21.8	19.4	20.2%
COC(=O)[C@H]1C=C[C@@H](C)n2c(=O)c3ccccc3c(=O)n21	-9%	15.4	-1.4%	-9.75	-19.1	-6.8%
Nc1c(Br)c(Cl)c(Br)c2c1-c1ccc(Cl)cc1C2	-13.1%	-4.8	-1.4%	-19.9	7.15	5.05%
CN(C)c1ccc(/C=C2\Cc3ccccc3C2=O)cc1Br	19.6%	-8	1.45%	0.95	-8.55	12.4%
Brc1ccc2c[n+]3ccccc3cc2c1	11.9%	7.35	12%	-31.9	24.2	9.4%
CCC(=O)Oc1ccc(C(C)(C)CC(C)(C)C)cc1	32.2%	-8.85	34%	-7.05	6.05	51.7%
COC(=O)C1OC(O[C@H]2CC[C@]3(C)[C@H]4CC=C5[C@@H]6CC(C)(C)CC[C@]6(C(=O)OC)[C@H](O)C[C@@]5(C)[C@]4(C)CC[C@H]3C2(C)C)C(O)C(O)C1O (stereo not given in full)	14.4%	37.6	26.6%	26.4	21.4	33.4%
CC1=C(O[Si](C(C)C)(C(C)C)C(C)C)C2CC1(OS(=O)(=O)C(F)(F)F)[C@H]1C(=O)N(c3ccccc3)C(=O)[C@@H]21 (stereo not given in full)	-4.8%	-11.4	0.3%	17.4	5.2	-20.9%
CCCCCCCCCC(=O)N/N=C/c1ccncc1	97.2% (active)	23.1	98.8% (active)	9.35	26.2	98.3% (active)
O=[N+]([O-])c1ccc(N=Nc2c(O)[nH]c3ccc(Br)cc23)cc1	22.4%	-20.2	14.3%	10.8	-15.4	15.3%
NC(Cc1ccc(S(=O)(=O)O)cc1)C(=O)NC(CCCCNC(=O)NCCCCC(NC(=O)C(N)Cc1ccc(S(=O)(=O)O)cc1)C(=O)NC(Cc1ccc(S(=O)(=O)O)cc1)C(=O)O)C(=O)NC(Cc1ccc(S(=O)(=O)O)cc1)C(=O)O (stereo not given)	-11.7%	-3.8	8.45%	-8.65	22.6	14.2%
O=[N+]([O-])c1ccc(N/N=C2\C=CCCC2)c([N+](=O)[O-])c1	-0.95%	-11.9	-13%	15.3	-12.6	17.1%
COC(=O)CC1(O)C=CCCC1c1ccccc1 (stereo not given)	-23.2%	-7.6	2.35%	0.3	-7.5	-35%
CC(=O)O[C@H]1C[C@H]2CC[C@@]1(C)C2(C)C	0.85%	-4.45	-5.55%	-24.8	-1.1	7.95%
Nc1ccc(S(=O)c2ccc(N)cc2)cc1	27.9%	-14.1	8.25%	20.8	18.6	33.1%
O=C(Nc1nc(C23CC4CC(CC(C4)C2)C3)cs1)c1cc2cc([N+](=O)[O-])ccc2oc1=O	-12.7%	-31.5	-14.8%	-34.7	-15.2	-10.8%
CN(Cc1cnc2nc(N)nc(N)c2n1)c1ccc(C(=O)NC(CCC(=O)NC(CCC(=O)NC(CCC(=O)NC(CCC(=O)O)C(=O)O)C(=O)O)C(=O)O)C(=O)O)cc1 (stereo not given)	42.8%	-19.8	-35.9%	-26.1	-41.6	-12.5%
[N-]=[N+]=Nc1ccccc1C(=O)NCCCNC(=O)c1ccccc1N=[N+]=[N-]	-0.25%	-23.1	25%	1.8	19.4	16%
O=C1C=C(Nc2ccc3ccccc3c2[N+](=O)[O-])c2ccccc2C1=O	27.2%	17.4	8.05%	-16.4	23.2	7.1%
COc1ccc(/C=N/N2CCN(/N=C/c3ccc(OC)cc3)CC2)cc1	9.85%	9.7	9.2%	-6.1	5.1	-5.35%

SMILES	growth inhibition [1]	growth inhibition [2] [%]	growth inhibition [3]	growth inhibition [4] [%]	growth inhibition [5] [%]	growth inhibition [6]
OC1C=CC2CCC1C2 (stereo not given)	-4.85%	7.15	-16.4%	6	10.8	5.2%
N=C1N=C(N)c2cc3c(cc21)SCCSCCCSCCS3	6.05%	1.95	2.6%	9.15	4.2	30.4%
CC(=O)Oc1ccc(C2COc3cc(OC(C)=O)c(OC(C)=O)cc3C2)cc1 (stereo not given)	21.2%	31.6	43%	9.4	49.6	37.5%
Cc1c[nH]c2nc(C)n(-c3ccccc3F)c(=N)c12	-8.5%	-2.75	-9.35%	-8.7	-10.8	-0.95%
CCCCC(C)(O)CCC (stereo not given)	5.8%	-11.9	0.5%	5.05	7.3	-6.05%
Cc1c([N+](=O)[O-])cc(C(C)(C)C)c(OC(=O)Nc2ccc(Cl)cc2)c1[N+](=O)[O-]	41.4%	63.7	65.7%	52.2	27.6	69%
COC(=O)C=Cc1ccc2nncnc2c1 (mixture of isomers)	24.1%	21.7	8.15%	17.1	36.4	-7.7%
C/C(N=NS(=O)(=O)c1c(C)cc(C)cc1C)=C1\C=CC=CN1O	-26.4%	-10.2	-8.25%	-6.95	4.15	-18.8%
CN(C)C(=O)NC(=S)N(C)C	-4.05%	-10.3	-9.85%	-13.2	4.05	4.95%
CCC(C)(C)c1ccc([N+](=O)[O-])cc1	18.3%	8.8	27.4%	15.7	-0.65	2.35%
COC(=O)C1(C(=O)Nc2ccccc2)N=N1	13.7%	7.55	2.5%	3.35	-4.45	8.15%
O=C(O)CCCCCC1=CCCCC1	11.9%	33.2	20.9%	19.2	24.6	23.5%
O=C1CCCCc2ccccc21	-39.1%	-57.4	-7.95%	-7	-25.1	-8.25%
O=C(OCCN1C(=O)c2cccc3c(Br)ccc(c23)C1=O)OCc1ccccc1	86.2% (active)	48.5	60.1%	49.4	61.7	70.3% (active)
CC1=C(C(=O)NCc2ccccc2)C(c2ccc(Cl)c(Cl)c2)C(C(=O)NCc2ccccc2)=C(C)N1	-10.9%	12.2	-21.1%	21.2	-12.4	-18.9%
Cc1ccc(C(=O)N/N=C/c2ccc(N(C)C)cc2Cl)cc1	39.5%	20.2	16.4%	22.9	61	21.9%
O=C(NCCN1CCNCC1)c1ccc(Cl)cc1	26.9%	40	30.8%	63	33.6	40.2%
CCC(=O)N(O)C(C)(C)C	10.8%	0.65	14.7%	7.55	7.2	22.1%
CC(C)=CCC1=C(OC2OC(CO)C(O)C(O)C2O)C(=O)c2ccccc2C1=O (stereo not given)	15.2%	15.6	11.2%	6.95	6.55	5.5%
O=[N+]([O-])c1ccc(OCCO)c([N+](=O)[O-])c1	6.75%	-5.85	-22.4%	-11.5	-0.15	10%

— PubChem BioAssay (NCI)
